PubChem BioAssay AID1159580 (chemical genetic matrix, 2015)
Among all 5,500 compounds or so, about 2,000 (36%) were called active. Inconclusive results (about 18%) are left out. Rule as the data show it: active = normalized growth mostly below about 0.91 (no sharp cut-off); inconclusive = no clear call, values can overlap the other calls; inactive = mostly above about 0.92. The list shows a part of the results.

Experiment: chemical genetic growth profiling, strain panel (AID 1159580);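 also: tested at 20 µM; growth read once vehicle control cultures reached saturation at 30 °C; 1 = growth at the plate median or of vehicle wells; lower values mean less growth of the strain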
Settings: growth OD

Measured: normalized growth

CO[C@]12C[C@@H](COC(=O)c3cncc(Br)c3)CN(C)[C@@H]1Cc1cn(C)c3cccc2c13
active: S. cerevisiae deletion strains, locus YLR039C, strain RIC1, stronger effect = lower value 1.34 [resistant] | S. cerevisiae deletion strains, locus YLR262C, strain YPT6, stronger effect = lower value 1.45 [resistant]
inactive: S. cerevisiae deletion strains, locus YJR075W, strain HOC1, stronger effect = lower value 0.994 | S. cerevisiae deletion strains, locus YKL009W, strain mrt4, stronger effect = lower value 0.968 | S. cerevisiae deletion strains, locus YKL068W, stronger effect = lower value 0.997 | S. cerevisiae deletion strains, locus YKL085W, strain MDH1 (second series), stronger effect = lower value 0.995 | S. cerevisiae deletion strains, locus YKL085W, strain MDH1, stronger effect = lower value 0.995 | S. cerevisiae deletion strains, locus YKL160W, strain elf1, stronger effect = lower value 0.984 | S. cerevisiae deletion strains, locus YKL190W, strain CNB1, stronger effect = lower value 0.999 | S. cerevisiae deletion strains, locus YKR001C, strain vps1, stronger effect = lower value 1.02 | S. cerevisiae deletion strains, locus YKR026C, strain gcn3, stronger effect = lower value 1.03 | S. cerevisiae deletion strains, locus YKR091W, strain srl3, stronger effect = lower value 0.981 | S. cerevisiae deletion strains, locus YLL001W, strain dnm1, stronger effect = lower value 0.965 | S. cerevisiae deletion strains, locus YLL026W, stronger effect = lower value 0.989 | S. cerevisiae deletion strains, locus YLL041C, strain sdh2, stronger effect = lower value 0.998 | S. cerevisiae deletion strains, locus YLR027C, strain aat2, stronger effect = lower value 0.964 | S. cerevisiae deletion strains, locus YLR058C, strain SHM2, stronger effect = lower value 1 | S. cerevisiae deletion strains, locus YLR102C, strain apc9, stronger effect = lower value 1.01 | S. cerevisiae deletion strains, locus YLR113W, strain HOG1, stronger effect = lower value 0.954 | S. cerevisiae deletion strains, locus YLR221C, strain rsa3, stronger effect = lower value 0.973 | S. cerevisiae deletion strains, locus YLR258W, strain gsy2, stronger effect = lower value 0.997 | S. cerevisiae deletion strains, locus YLR262C, strain YPT6 (second series), stronger effect = lower value 1.07 | S. cerevisiae deletion strains, locus YLR268W, strain sec22, stronger effect = lower value 1.01 | S. cerevisiae deletion strains, locus YLR320W, strain mms22, stronger effect = lower value 0.983 | S. cerevisiae deletion strains, locus YLR330W, strain CHS5, stronger effect = lower value 1.01 | S. cerevisiae deletion strains, locus YLR342W, strain FKS1 (second series), stronger effect = lower value 0.968 | S. cerevisiae deletion strains, locus YLR342W, strain FKS1, stronger effect = lower value 0.975 | S. cerevisiae deletion strains, locus YLR357W, strain rsc2, stronger effect = lower value 0.969 | S. cerevisiae deletion strains, locus YLR370C, strain arc18, stronger effect = lower value 0.985 | S. cerevisiae deletion strains, locus YLR371W, strain rom2, stronger effect = lower value 1.01 | S. cerevisiae deletion strains, locus YLR384C, strain iki3, stronger effect = lower value 0.991 | S. cerevisiae deletion strains, locus YLR418C, strain cdc73, stronger effect = lower value 1.03 | S. cerevisiae deletion strains, locus YML016C, strain PPZ1, stronger effect = lower value 1.01 | S. cerevisiae deletion strains, locus YML032C, strain rad52, stronger effect = lower value 1.01 | S. cerevisiae deletion strains, locus YML120C, strain ndi1, stronger effect = lower value 0.993 | S. cerevisiae deletion strains, locus YML124C, strain tub3, stronger effect = lower value 1.01 | S. cerevisiae deletion strains, locus YMR058W, strain fet3, stronger effect = lower value 0.992 | S. cerevisiae deletion strains, locus YMR078C, strain ctf18, stronger effect = lower value 1 | S. cerevisiae deletion strains, locus YMR125W, strain sto1, stronger effect = lower value 0.977 | S. cerevisiae deletion strains, locus YMR129W, stronger effect = lower value 0.977 | S. cerevisiae deletion strains, locus YMR205C, strain PFK2, stronger effect = lower value 0.977 | S. cerevisiae deletion strains, locus YMR223W, strain ubp8, stronger effect = lower value 0.984 | S. cerevisiae deletion strains, locus YMR231W, strain pep5, stronger effect = lower value 0.997 | S. cerevisiae deletion strains, locus YMR263W, strain SAP30, stronger effect = lower value 0.997 | S. cerevisiae deletion strains, locus YMR307W, strain GAS1, stronger effect = lower value 1.08 | S. cerevisiae deletion strains, locus YNL067W, strain RPL9B, stronger effect = lower value 0.985 | S. cerevisiae deletion strains, locus YNL071W, strain lat1, stronger effect = lower value 0.944 | S. cerevisiae deletion strains, locus YNL128W, strain TEP1, stronger effect = lower value 1.01 | S. cerevisiae deletion strains, locus YNL153C, strain GIM3, stronger effect = lower value 0.99 | S. cerevisiae deletion strains, locus YNL183C, strain NPR1, stronger effect = lower value 0.912 | S. cerevisiae deletion strains, locus YNL209W, strain ssb2, stronger effect = lower value 0.996 | S. cerevisiae deletion strains, locus YNL233W, strain BNI4, stronger effect = lower value 0.997 | S. cerevisiae deletion strains, locus YNL248C, strain rpa49, stronger effect = lower value 0.934 | S. cerevisiae deletion strains, locus YNL250W, strain rad50, stronger effect = lower value 1 | S. cerevisiae deletion strains, locus YNL271C, strain bni1, stronger effect = lower value 1.01 | S. cerevisiae deletion strains, locus YNL298W, strain CLA4, stronger effect = lower value 1.01 | S. cerevisiae deletion strains, locus YNL307C, strain MCK1, stronger effect = lower value 0.975 | S. cerevisiae deletion strains, locus YNL322C, strain KRE1 (second series), stronger effect = lower value 0.985 | S. cerevisiae deletion strains, locus YNL322C, strain KRE1, stronger effect = lower value 1 | S. cerevisiae deletion strains, locus YNR049C, strain mso1, stronger effect = lower value 0.993 | S. cerevisiae deletion strains, locus YNR052C, strain pop2, stronger effect = lower value 1 | S. cerevisiae deletion strains, locus YOL006C, strain TOP1, stronger effect = lower value 1.06 | S. cerevisiae deletion strains, locus YOL012C, strain htz1 1.03 | S. cerevisiae deletion strains, locus YOL147C, strain pex11, stronger effect = lower value 1.01 | S. cerevisiae deletion strains, locus YOR001W, strain rrp6, stronger effect = lower value 0.972 | S. cerevisiae deletion strains, locus YOR061W, strain CKA2, stronger effect = lower value 1 | S. cerevisiae deletion strains, locus YOR069W, strain VPS5, stronger effect = lower value 1 | S. cerevisiae deletion strains, locus YOR070C, strain gyp1, stronger effect = lower value 0.994 | S. cerevisiae deletion strains, locus YOR080W, strain dia2, stronger effect = lower value 0.983 | S. cerevisiae deletion strains, locus YOR083W, strain WHI5, stronger effect = lower value 0.978 | S. cerevisiae deletion strains, locus YOR106W, strain vam3, stronger effect = lower value 0.968 | S. cerevisiae deletion strains, locus YOR136W, strain idh2, stronger effect = lower value 0.992 | S. cerevisiae deletion strains, locus YOR144C, strain elg1, stronger effect = lower value 1.01 | S. cerevisiae deletion strains, locus YOR184W, strain ser1, stronger effect = lower value 0.988 | S. cerevisiae deletion strains, locus YOR231W, strain MKK1, stronger effect = lower value 0.983 | S. cerevisiae deletion strains, locus YOR265W, strain rbl2, stronger effect = lower value 0.987 | S. cerevisiae deletion strains, locus YOR270C, strain vph1, stronger effect = lower value 1.01 | S. cerevisiae deletion strains, locus YOR290C, strain snf2, stronger effect = lower value 0.982 | S. cerevisiae deletion strains, locus YOR316C, strain cot1, stronger effect = lower value 1 | S. cerevisiae deletion strains, locus YPL051W, strain arl3, stronger effect = lower value 0.97 | S. cerevisiae deletion strains, locus YPL055C, strain LGE1, stronger effect = lower value 0.977 | S. cerevisiae deletion strains, locus YPL078C, strain atp4, stronger effect = lower value 0.975 | S. cerevisiae deletion strains, locus YPL106C, strain sse1, stronger effect = lower value 1.01 | S. cerevisiae deletion strains, locus YPL240C, strain hsp82, stronger effect = lower value 1.02 | S. cerevisiae deletion strains, locus YPL241C, strain CIN2, stronger effect = lower value 0.999 | S. cerevisiae deletion strains, locus YPL256C, strain CLN2, stronger effect = lower value 0.972 | S. cerevisiae deletion strains, locus YPR119W, strain clb2, stronger effect = lower value 1.01 | S. cerevisiae deletion strains, locus YPR141C, strain kar3, stronger effect = lower value 1.01 | S. cerevisiae deletion strains, locus YPR163C, strain tif3, stronger effect = lower value 1.02 | S. cerevisiae deletion strains, locus YPR167C, strain met16, stronger effect = lower value 1.01 | S. cerevisiae deletion strains, strain wtn01, stronger effect = lower value 1.02 | S. cerevisiae strains, strain wild type, stronger effect = lower value 0.993
